From publication PMC8384837, “Expanding the binding specificity for RNA recognition by a PUF domain”

target: PUM1 PUF domain R4-DYG (Homo sapiens, UniProt Q14671 828-1176, N971D;H972Y;Q975G); assay: yeast three-hybrid, YBZ-1, SC-Leu-His + 0.5 mM 3-AT, 4 days; settings: tags: N-Gal4 AD-HA kept; label: inside an RPR1-promoter hybrid RNA with tandem MS2 sites; ssRNA
How it was run: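 Pumilio-1 PUF domain libraries, randomized (NNK) at the three base-contacting residues of each repeat, were co-expressed with matching RNA elements from a centromeric plasmid in strain YBZ-1 (LexA–MS2 coat fusion, HIS3 reporter). Transformants were plated on SC-Leu (input) and SC-Leu-His + 0.5 mM 3-AT (selection) for four days, and repeat regions were PCR-amplified and Illumina-sequenced. The interaction score is the log2 change in variant frequency from input to selection, with pseudocount 1 where absent.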

| Sequence | binding signal |
| --- | --- |
| GGCUAGAACUAGUGGAUCCCCCGGCGCCCGGCGGCUCGAGCCCGGGUAAGUGUACAUAGUCUGCAUGCCGCCGGGCGCCAUGCCUGCAGGUCGACUCUAGAAAACAUG | 5.37 log2 enrichment (interaction score) |
| GGCUAGAACUAGUGGAUCCCCCGGCGCCCGGCGGCUCGAGCCCGGGUAAGUGUAAAUAGUCUGCAUGCCGCCGGGCGCCAUGCCUGCAGGUCGACUCUAGAAAACAUG | 6.38 log2 enrichment (interaction score) |
| GGCUAGAACUAGUGGAUCCCCCGGCGCCCGGCGGCUCGAGCCCGGGUAAGUGUAUAUAGUCUGCAUGCCGCCGGGCGCCAUGCCUGCAGGUCGACUCUAGAAAACAUG | 6.59 log2 enrichment (interaction score) |
